In ChEMBL document CHEMBL3988442, “University of Dundee, Small-Polar-MMV Screening Library” (2021):
Out of some 48,000 compounds screened, about 13,000 (27%) showed an effect of 50% or more. This is one part of the list.

Test system: Wolbachia pipientis
Assay: Anti-Wolbachia Cell-Based Screen
Format: functional
Parameters: scale not given: in the data most compounds retested in dose-response had high values
Conditions: 5 µM

Row | Structure (SMILES) | Percent Effect
1 | COc1ccccc1C1(O)CCCN(C(=O)c2cnc(SC)nc2)C1 (centres undefined) | 97.81%
2 | Cc1ccc(S(=O)(=O)N2CCOc3ccccc32)cc1C(N)=O | 5.411%
3 | CCN1CC(C(=O)N2CCc3cc(C(N)=O)n(C)c3C2)CCC1=O (centres undefined) | -10.45%
4 | COCC(=O)N1CCN(S(=O)(=O)c2ccccc2)[C@H]2CS(=O)(=O)C[C@H]21 | 117.3%
5 | Cc1c(C(=O)N(C)CC(C)O)sc2nc(C(F)(F)F)ccc12 (centres undefined) | 9.483%
6 | COc1ccccc1N1CCN(C(=O)CSC(C)C)C(C)C1 (centres undefined) | -5.211%
7 | CCc1noc(CNc2cc(F)ccc2OCC2CCCO2)n1 (centres undefined) | -4.375%
8 | O=C1CN(C(=O)c2ccc(Cl)cc2)CC(O)CN1Cc1cccs1 (centres undefined) | 98.52%
9 | Cn1nnnc1SCCNC(=O)C1CCN(C(=O)C2CCC2)CC1 | 1.92%
10 | NC(=O)C1(CCCc2ccccn2)CCCN(c2ncccn2)C1 (centres undefined) | 87.14%
11 | O=C(NCCCn1nc2ccccn2c1=O)NC1CCC(O)CC1 (centres undefined) | -5.846%
12 | CN(C)S(=O)(=O)N1CC[C@]2(C[C@H](OCc3ccncc3)CO2)C1.O=C(O)C(F)(F)F | 20.75%
13 | Cc1cnc(CN2CCN(C(C)c3nc(C(C)C)no3)CC2)cn1 (centres undefined) | 10.96%
14 | COCc1nc2nc(O)c3c(n2n1)NC(=O)CC3c1ccccc1Cl (centres undefined) | -6.394%
15 | c1cnc2c(c1)nc1n2[C@@H](CNC2CCOCC2)COC1 | -0.09884%
16 | Cn1cnc(S(=O)(=O)N2CC3(CCN(c4ccccc4)C3)C2)c1.O=C(O)C(F)(F)F | 94.4%
17 | O=C(C1CCCC1)N1CCC(c2n[nH]c3nccnc23)CC1 | 136.1%
18 | O=C(c1ccncc1)N1CCC(O)(Cn2ccc3ccncc32)CC1 | -4.152%
19 | c1ccc(O[C@H]2COCCN(CC3CC3)C2)cc1 | -13.37%
20 | COc1cccc(OC)c1C(=O)N1CCN(c2ccccc2F)CC1 | -1.098%

Row | Structure (SMILES) | Percent Effect
21 | COCCN(Cc1ccncc1)C(=O)C1COc2c(cccc2OC)C1 (centres undefined) | 4.804%
22 | COc1cccc(COCC(=O)N2CCCC(n3ccnc3)C2)c1 (centres undefined) | -0.4033%
23 | Cc1n[nH]c(=O)c2c(NC(=O)CN3CCC(O)CC3)oc(C)c12 | 10.48%
24 | O=S(=O)(c1cc(F)cc(F)c1)N1CCC(Oc2ccc(Cl)cn2)CC1 | 14.51%
25 | OC1CCN(c2ccccc2NCc2nc(-c3cccs3)no2)CC1 | 8.395%
26 | Clc1snnc1CN1CCOC(CNc2cccnn2)C1 (centres undefined) | -2.392%
27 | C=C(C)COc1cccc(CNCc2nc3ccccc3c(=O)[nH]2)c1 | -21.19%
28 | COCCN1CCc2ncnc(OC(C)C)c2CC1.O=C(O)C(F)(F)F | 107.2%
29 | CC(=O)N1CCCC1c1cccc(Cc2ccccc2F)n1 (centres undefined) | 1.098%
30 | COc1ccc(Oc2ncccc2C(F)(F)F)cc1CN1CCCC1 | 21.25%
31 | CCCS(=O)(=O)N1CCN(Cc2ccco2)CC1.O=C(O)C(=O)O | 120.3%
32 | CCOC(=O)c1nc(COc2ccc(CC(N)=O)cc2)no1 | 100.5%
33 | CC1CN(S(=O)(=O)c2ccc(F)cc2)c2cccnc2O1 (centres undefined) | -6.329%
34 | CCC(NCc1ncc[nH]1)c1nc(C(F)(F)F)cs1 (centres undefined) | -16.74%
35 | Cc1cccc(CN2C[C@@H]3COC[C@]3(CNC(=O)N3CCCC3)C2)n1.O=C(O)C(F)(F)F.O=C(O)C(F)(F)F | 5.948%
36 | Cc1c(C(=O)N2CC(O)C2)nnn1-c1cccc2cnccc12 | -2.34%
37 | CNC(=O)C(C)(C)N(C)C(=O)c1cc(COc2ccccc2OC)[nH]n1 | -2.904%
38 | Cc1noc(Cl)c1CC(=O)NCCOc1ccc(F)cc1F | 16.27%
39 | O=C(Nc1cc(F)ccc1OCC1CCCO1)c1ccc(O)nc1 (centres undefined) | 10.58%
40 | CC1COc2ccccc2N1C(=O)c1ccc(=O)n(C)c1 (centres undefined) | -18.38%

Row | Structure (SMILES) | Percent Effect
41 | CCn1nc(C)cc1S(=O)(=O)N1CCC2(CCCN(C(C)C)C2=O)C1 (centres undefined) | -24.78%
42 | CS(=O)(=O)N1CCC2(CC1)CC(OCC1CCOCC1)CO2 (centres undefined) | -4.18%
43 | CC(C)Cc1cc(CC2(NCc3ccccc3Cl)COC2)no1 | -7.466%
44 | COc1ccc(Nc2ncccc2C#N)cc1N1CCCC1=O | 9.755%
45 | CNC(=O)c1cccc(NCCOc2ccc(CC#N)cc2)c1C | 12.16%
46 | CCc1ncnc2c1CCN(C(=O)N1CCCC1)CC2 | 16.14%
47 | COc1ccncc1NCc1cscn1 | 0.2861%
48 | COc1cccc(S(=O)(=O)N2CCCc3c(OC)nn(C)c3C2)c1 | -0.459%
49 | COCc1nc2cc(NCc3cc[nH]n3)ccc2o1 | -2.175%
50 | Cc1nc(CNC(=O)CC2C(=O)NCCN2Cc2ccccc2C)n[nH]1 (centres undefined) | 4.07%
51 | COCC(=O)NCc1cnc(C)nc1-c1cn(C)c2ccc(OC)cc12 | 67.07%
52 | CCc1ncnc2c1CCN(C(=O)Cc1ccccn1)CC2 | -1.286%
53 | Cn1cc(-c2ncc3c(c2C(=O)O)CCN(CC2CC2)C3)cn1.O=C(O)C(F)(F)F.O=C(O)C(F)(F)F | 86.35%
54 | Cc1ccc(Sc2ccc(CN3CCC4(CCCNC4=O)C3)o2)cc1 (centres undefined) | 5.94%
55 | Cc1nnc(-c2cccc(C#N)c2)n1C1CCN(C(C)C)C1=O (centres undefined) | 107.2%
56 | Cc1cc(C)cc(C(C(=O)O)N(C)CCCN2CCOCC2)c1 (centres undefined) | 10.88%
57 | CO[C@H]1CN(S(=O)(=O)c2ccc(F)cc2)C[C@@]12CCCO2 | 187.7%
58 | CC(C)(O)CCc1cccc(C(=O)NCCC2=CSC3=NCCCN23)c1 | 99.07%
59 | COc1cccc(CN2CCC3(CC2)CCN(C(=O)[C@@H]2CCCO2)C3)c1.O=C(O)C(F)(F)F | 105.3%
